Sampled rows, rich in hits. Any-hit rate of the full collection: about 18%.
DT40 TDP1 no CPT: qHTS for Inhibitors of human tyrosyl-DNA phosphodiesterase 1 (TDP1): qHTS in cells in absence of CPT; Potency, µM (doses to about 46.2 µM), without a hit: at the highest dose activity change, negative = growth inhibition, usual class: inhibitors; AID 686978, 2013; 420,000 compounds, 15% hits; DT40 Tdp1-/- hTDP1 cells, no CPT, ATP luminescence, 48 h; note: potency is the fitted concentration of half-maximal effect; nearly all actives have a fitted effect of over 55% in size
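Cells were dispensed at 400 per well, compounds added by pin tool, plates incubated ≥48 hr at 37 °C, then CellTiter-Glo added for 30 min at room temperature before luminescence reading. Line: DT40 Tdp1-/- complemented with hTDP1; camptothecin omitted.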
DT40 TDP1 CPT: DT40-hTDP1 cell growth loss with CPT. 420,000 compounds, 12% hits. chicken DT40 Tdp1-/-;hTDP1 cells + 20 nM CPT, ATP luminescence, 48 h. AID 686979. Potency, µM (doses to about 46.2 µM), for the others: at the highest dose activity change, negative = growth inhibition, usual class: inhibitors; note: potency is the fitted concentration of half-maximal effect; nearly all actives have a fitted effect of over 55% in size
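Cell growth measured by CellTiter-Glo luminescence after a minimum 48 h, 37 C compound exposure with 20 nM CPT in Tdp1-knockout DT40 cells stably expressing hTDP1, seeded 400/well; qHTS titration format.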
IL1B secr inh: inflammasome signaling inhibition, IL-1 beta readout; AID 743279; THP-1 LPS/ATP IL-1B secretion, AlphaLISA, 16 h; active compounds read low; 360,000 compounds, 4.7% hits; activity change, % at 57.5 µM; in the data active = activity change below about -50%; inconclusive = mostly about -30% to -49%
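THP-1 cells pretreated 1 hr with compounds (up to 57.5 uM final), then stimulated with LPS (250 ng/mL final) plus ATP (1.25 mM final); secreted IL-1B measured by AlphaLISA after 16 hr, decreased signal indicating inhibition.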
LDHA inh: blocks human lactate dehydrogenase A. purified LDHA, NADH/diaphorase-resazurin fluorescence; active compounds read low. activity change, % (values are at about 110 or 230 µM). 480,000 compounds, 0.15% hits; in the data active = activity change below about -30%; inconclusive = mostly about -25% to -30%;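 note: plate controls were DMSO wells for no effect and wells without enzyme for full effect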
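Remaining NADH was detected by diaphorase (0.133 mg/mL) converting 37 µM resazurin to fluorescent resorufin, read at 0 and 20 minutes. The preceding 5-minute room-temperature reaction used 2 nM LDHA, 0.2 mM sodium pyruvate and 0.06 mM NADH at pH 7.4.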
RORg inh: ROR gamma (mouse) transcription inhibition; Drosophila S2 Gal4-RORgamma UAS-luciferase reporter, 20 h; Potency, µM (top dose mostly 53.6 µM), for inactives: at the top dose activity change, negative = inhibition, actives largely listed as inhibitors; 310,000 compounds, 5.4% hits; AID 2551; note: potency is the fitted concentration of half-maximal effect; nearly all actives have a fitted effect of over 60% in size
Target sequence (P51450 whole entry, looked up, the tested form may be a part): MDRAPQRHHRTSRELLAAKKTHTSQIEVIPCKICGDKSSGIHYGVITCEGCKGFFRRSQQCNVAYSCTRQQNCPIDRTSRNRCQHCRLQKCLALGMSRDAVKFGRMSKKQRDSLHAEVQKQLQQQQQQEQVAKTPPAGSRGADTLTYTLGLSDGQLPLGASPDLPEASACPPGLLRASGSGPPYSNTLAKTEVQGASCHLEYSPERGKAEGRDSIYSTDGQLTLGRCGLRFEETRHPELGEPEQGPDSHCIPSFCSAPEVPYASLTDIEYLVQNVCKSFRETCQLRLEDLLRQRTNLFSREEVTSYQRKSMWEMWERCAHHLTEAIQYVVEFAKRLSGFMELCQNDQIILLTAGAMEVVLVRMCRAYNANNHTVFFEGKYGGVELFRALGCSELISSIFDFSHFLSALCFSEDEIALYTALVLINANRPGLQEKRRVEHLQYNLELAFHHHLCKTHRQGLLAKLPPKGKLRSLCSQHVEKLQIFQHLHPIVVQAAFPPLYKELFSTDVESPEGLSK
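Schneider cells (Drosophila), stable Gal4 DBD–ROR gamma + UAS-luc; 1 hr cmpd preincubation; Cu2+ induction 700 uM final; 20 hr ambient; luminescence.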
Gal4-VP16 FLuc: counter-screen for ROR gamma inhibitors: Gal4-VP16 reporter | AID 2546 | Potency, µM (top dose mostly 53.6 µM), without a hit: at the top dose activity, negative = inhibition, most hits filed as inhibitors | 310,000 compounds, 3.5% hits | Drosophila S2 Gal4-VP16 UAS-luciferase, luminescence, 20 h;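 note: Gal4-VP16 expression switched on by copper sulfate through the metallothionein promoter; potency is the fitted concentration of half-maximal effect; nearly all actives have a fitted effect of over 50% in size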
* marks the source's active call; other numbers are inactive results; ? = inconclusive; / = no result shown; [ ] = dose if it differs, or a comment. Unless noted, calls come from the whole dose curve; as a rule, active = well fitted curve in the direction sought with a large enough effect; inconclusive = small, poorly fitted or top-dose-only effect, or another doubt; inactive = no such curve, though single readings can be large; an effect the other way counts as inactive or inconclusive. Unless noted, % is set by controls: 0 for no effect and ±100 for the full control effect.

SMILES	DT40 TDP1 no CPT	DT40 TDP1 CPT	IL1B secr inh	LDHA inh	RORg inh	Gal4-VP16 FLuc
C/C(=N/O)c1ccc2c(c1)CCC(=O)N2	/	/	/	32	/	/
COc1cc(O)c(C(=O)/C=C/c2ccccc2)c(OC)c1	18µM*	15µM*	-106*	-1	?	?
O=C(c1cccs1)c1cn(CCOc2ccccc2F)c2ccccc12	18µM*	?	/	-7	/	/
O=c1c(S(=O)(=O)c2ccccc2)cn(Cc2ccc(F)cc2)c2cc(N3CCOCC3)c(F)cc12	15µM*	21µM*	/	1	/	/
COC(=O)CC(NC(=O)CCc1ccccc1F)c1cccs1 (stereo unspecified)	/	/	/	1	/	/
CCN(Cc1ccccc1)Cc1c(O)ccc2c(=O)c(-c3ccccc3Cl)coc12	-10%	0%	/	-7	/	/
Cc1oc(-c2ccc(Cl)cc2)cc1C(=O)Nc1nccs1	/	/	/	2	/	/
COc1ccc(-c2cc3nc(C)cc(NCCO)n3n2)cc1	-5%	-34%	-23	1	24%	-5%
O=C(NC1CCCC1)C(c1ccco1)N1CCC(O)(c2ccc(Cl)cc2)CC1 (stereo unspecified)	18µM*	23µM*	-6	2	/	/
O=C1CN(C(=O)CSc2nc3cc(Cl)ccc3c(=O)n2Cc2ccccc2)c2ccccc2N1	?	?	-72*	-14	?	13µM*
O=C1SC(c2ccccc2)=C/C1=C\N1CCCCC1	-13%	-8%	-24	-3	-3%	-4%
COc1ccc(CCNC(=O)c2cc3c(s2)-c2c(C)cccc2OC3)cc1OC	/	/	/	-1	/	/
CC12CNC3(C#N)CC1CCC32C (stereo unspecified)	/	/	/	1	/	/
N#Cc1cccc(NC(=O)NCCNc2ccccn2)c1	/	/	/	2	/	/
O=S(=O)(c1ccc2ccccc2c1)N1CCc2ccccc21	?	?	12	-1	?	-17%
Cc1ccc(Cl)cc1NC(=O)CSc1nnc(C)n1-c1ccccc1	-13%	-26%	-2	-2	4µM*	5.6µM*
COc1ccc(C(=O)N2CCN(c3ccc(C)cc3C)CC2)cc1OC	26µM*	21µM*	-17	5	-12%	-12%
CC1CCC(COC(=O)C[N+]2(C)CCCCC2)C(C)C1 (stereo unspecified)	/	/	/	-2	/	/
CC(=O)Oc1ccc(C2(C)CC(C)(C)Oc3cc(OC(C)=O)ccc32)c(OC(C)=O)c1 (stereo unspecified)	?	-23%	-4	-2	23%	5%
Cc1[nH]c(=O)[nH]c1C(=O)CCCCC(=O)OCC(=O)Nc1ccccn1	14%	1%	-114*	-4	11%	-9%
NC(COCc1ccccc1)c1csc(Nc2cc(Oc3ccccc3)ncn2)n1 (stereo unspecified)	26µM*	?	-79*	-10	/	/
COc1cccc(CNC(=O)C(C)n2nc(-c3ccccc3)c3ccccc32)c1OC (stereo unspecified)	/	/	/	-12	/	/
CCCCN(Cc1ccccc1)C(=O)c1oc(=O)c2ccccc2c1-c1ccc(C)cc1	?	21µM*	/	-5	/	/
COc1ccc(C)cc1Nc1nc(C)nc2sc(C)cc12	21µM*	?	22	0	-25%	-20%
Cc1nc2c3ccccc3ccc2c2ccccc12	/	/	/	-4	/	/
SMILES	DT40 TDP1 no CPT	DT40 TDP1 CPT	IL1B secr inh	LDHA inh	RORg inh	Gal4-VP16 FLuc
Cc1cc(=O)[nH]c(Nc2cccc(C(F)(F)F)c2)n1	23µM*	?	33	-3	-1%[10 µM]	-15%
Cc1nn(C)c(C)c1CCC(=O)Nc1nccs1	/	/	/	-4	/	/
OCc1cn(-c2ccccc2)nc1-c1ccc(Br)cc1	-1%	-2%	-8	-4	-3%	?
CC(C)(C)c1ccc(-c2noc(CCC(=O)NCC3CCCO3)n2)cc1 (stereo unspecified)	?	21µM*	0	-1	1µM*	10µM*
COc1cc2c(cc1OC)-c1c(c(C(=O)N3CCC(C(N)=O)CC3)nn1-c1cccc(Cl)c1)C2	/	/	/	4	/	/
Cc1cc(C)cc(C(=O)Nc2ccc(-c3nc4ncccc4o3)cc2)c1	?	21µM*	/	2	/	/
COc1ccc2c(c1)CCC2=O	3%	12%	/	-2	/	/
COCCCNC(=O)/C(C#N)=C/c1c(N2CCN(c3ccccc3)CC2)nc2ccccn2c1=O	15µM*	?	0	-6	-2%	-1%
CN(C)c1ccc(-c2ccc3ncnc(N4CCNCC4)c3c2)cc1	?	-6%	/	/	28%	-8%
CN(CCc1ccncc1)Cc1ccc(C#N)cc1	/	/	/	7	/	/
O=C(Nc1ccc(S(=O)(=O)N2CCCCCC2)cc1)c1csnn1	/	/	/	0	/	/
COc1ccccc1-c1nnc(SC/C(O)=C(\C#N)c2nc3ccccc3[nH]2)n1C1CCCCC1	?	?	?	5	7.1µM*	11µM*
CCOc1cc(C2/C(=C(\O)c3ccc(Cl)cc3)C(=O)C(=O)N2c2cc(C)on2)ccc1O (stereo unspecified)	/	/	/	11	/	/
Cc1cccc(C)c1-n1nnnc1C(c1ccnc2ccccc12)N1CCCC1 (stereo unspecified)	?	?	1	-1	/	/
CCCCn1c(-c2ccc(C(C)(C)C)cc2)nc2cc3[nH]c(=O)c(C(C)C)nc3cc21	15µM*	?	27	7	15%	-2%
Cc1cc(C)c(S(=O)(=O)N2CCCCC2CCNC(=O)C(=O)NCc2ccco2)c(C)c1 (stereo unspecified)	16µM*	?	?	-4	/	/
CN(C)CCCN(C(=O)COc1ccc(Cl)cc1)c1nc2cc3c(cc2s1)OCCO3	?	-28%	-94*	-8	/	/
O=c1cc(N2CCCC2)c(-c2ccccc2)n[nH]1	-10%	-9%	-6	-5	-14%	-9%
O=C(/C=C/c1ccc2ccccc2c1)c1cccnc1	/	/	/	5	/	/
COc1ccc(CCNc2nc(SCc3ccccc3Cl)nc3ccccc23)cc1OC	4.6µM*	8.2µM*	/	-10	/	/
COc1ccc(C(=O)NC(=S)Nc2cccc(S(=O)(=O)N3CCOCC3)c2)cc1	7.3µM*	5.8µM*	-4	-9	22µM*	-9%
CCCCCCN(C(=O)CCCN1C(=O)NC(c2ccc([N+](=O)[O-])cc2)C(C(=O)OCc2ccccc2)=C1C)C(C)C(=O)NCCCC (stereo unspecified)	9.2µM*	12µM*	-63*	0	/	/
O=C(CN1CCC2(CC1)OCCO2)Nc1cccc(F)c1	/	/	/	-3	/	/

Screens deposited in PubChem by National Center for Advancing Translational Sciences (NCATS).
